Laboratory results as given in PubChem BioAssay (Tox21).
Results filed as inconclusive are left out. Active and inactive are the calls of the source. Unless noted, the call rests on the fitted dose curve; in most records, active means well fitted curve in the direction sought with a large enough effect in the repeat runs; inconclusive means weak or mixed curves; inactive means no such curve, though single readings can be large; an effect the other way counts as inactive or inconclusive.

Assays:
[1] = qHTS assay to identify small molecule agonists of H2AX (AID 1224845; active means well fitted activation curve with a large enough effect in the signal ratio in the repeat runs, not every such curve was filed as active; the % refers to the signal ratio)
In short: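 Wild-type CHO-K1 cells, plated overnight, exposed 3hr at 37C to 15 concentrations (0.76% DMSO final). Lysed, then HTRF anti-pH2AX (S139) cryptate and anti-H2AX-d2 antibodies, 24 hr room temperature; 665/620 nm emission read.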

[2] = qHTS assay to identify small molecule agonists of the hypoxia (HIF-1) signaling pathway (AID 1224846; active means well fitted activation curve with a large enough effect in the signal ratio in the repeat runs, not every such curve was filed as active; the % refers to the signal ratio)
In short: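 ME-180 HRE-bla reporter cells; compounds in DMSO, 17 h at 37C; read-out beta-lactamase via CCF4-AM FRET.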

[3] = qHTS assay to identify small molecule agonists of H2AX - cell viability counter screen (AID 1224847; calls by dose curve; further: top concentration of the series differs between compounds; nearly all actives have a fitted effect of over 30% in size)
In short: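 For this counter screen, overnight-attached CHO-K1 cells received test compounds (15 concentrations, 0.76% DMSO final); 3 hr later at 37C, CellTiter-Glo reagent was added and luminescence recorded after 30 min at room temperature.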

[4] = qHTS assay to identify small molecule antagonists of the estrogen related receptor (ERR) signaling pathway from Tox21 library (AID 1224848); further: nearly all actives have a fitted effect of over 50% in size
In short: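 Compounds dissolved in DMSO are pin-transferred onto ERR reporter cells (2,000 per well) that have settled for 6 h at 37 C. Plates then incubate 18 h at 37 C before ONE-Glo luciferase reagent and a luminescence read 30 min later.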

[5] = qHTS assay to identify small molecule agonists of the estrogen related receptor (ERR) signaling pathway from Tox21 library (AID 1224849; calls by dose curve; further: nearly all actives have a fitted effect of over 15% in size); conditions: ERR reporter cell line, ONE-Glo luciferase, 18 h; at 92.4 µM (top of the series)
In short: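 Luciferase activity in ERR pathway reporter cells served as the agonist readout; exposure lasted 18 h at 37 C, with ONE-Glo detection after 30 min at room temperature.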

[6] = qHTS RealTime-Glo MT Cell Viability Assay in HepG2 cells - 24 hour (AID 1224867); further: nearly all actives have a fitted effect of over 50% in size
In short: (§1)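 HepG2 cells (600/well) were dispensed with RealTime-Glo reagents, incubated 5 h at 37 °C, then treated with compounds in DMSO for up to 40 h. Nonlytic NanoLuc luminescence reflecting viable cells was read at each stated time point.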

[7] = A CellTox Green Cytotoxicity Assay to monitor cytotoxicity in HEK293 cells - 0 hour (AID 1224869); further: nearly all actives have a fitted effect of over 50% in size
In short: (§2)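 Real-time, in one plate: 600 HEK293 cells/well with dead-cell DNA dye, pinned compound after 5 h, 37 C incubation over 40 h; viable cells give no appreciable fluorescence.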

[8] = qHTS RealTime-Glo MT Cell Viability Assay in HepG2 cells - 40 hour (AID 1224870); further: nearly all actives have a fitted effect of over 50% in size
In short: (§3)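 HepG2 cells (600/well) mixed with RealTime-Glo MT reagent, settled 5 h at 37 C/5% CO2 before compound addition. Nonlytic NanoLuc luminescence from viable-cell prosubstrate reduction read repeatedly during 40 h treatment at 37 C.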

[9] = A CellTox Green Cytotoxicity Assay to monitor cytotoxicity in HEK293 cells - 40 hour (AID 1224871); further: nearly all actives have a fitted effect of over 45% in size
In short: as §2

[10] = qHTS RealTime-Glo MT Cell Viability Assay in HepG2 cells - 8 hour (AID 1224873); further: nearly all actives have a fitted effect of over 55% in size
In short: as §3

[11] = qHTS RealTime-Glo MT Cell Viability Assay in HEK293 cells - 40 hour (AID 1224874); conditions: RealTime-Glo luminescence; max response: hits give low values; further: nearly all actives have a fitted effect of over 50% in size
In short: (§4)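 Kinetic, non-lysing viability readout. Seed HEK293 (600/well) with reagent, incubate 5 h at 37 C/5% CO2, pin 23 nL compound in DMSO, incubate at 37 C, read luminescence at 0, 8, 16, 24, 32, 40 h.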

[12] = A CellTox Green Cytotoxicity Assay to monitor cytotoxicity in HEK293 cells - 24 hour (AID 1224875); further: nearly all actives have a fitted effect of over 45% in size
In short: as §2

[13] = A CellTox Green Cytotoxicity Assay to monitor cytotoxicity in HepG2 cells - 16 hour (AID 1224876); further: nearly all actives have a fitted effect of over 45% in size
In short: (§5)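 Cytotoxicity was tracked as dead-cell DNA fluorescence in HepG2 cells treated with test compounds at 37 C; each time-point value comes from one kinetic series spanning 0, 8, 16, 24, 32 and 40 h.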

[14] = A CellTox Green Cytotoxicity Assay to monitor cytotoxicity in HepG2 cells - 24 hour (AID 1224878); further: nearly all actives have a fitted effect of over 45% in size
In short: as §5

[15] = A CellTox Green Cytotoxicity Assay to monitor cytotoxicity in HepG2 cells - 40 hour (AID 1224879); further: nearly all actives have a fitted effect of over 40% in size
In short: as §5

[16] = qHTS RealTime-Glo MT Cell Viability Assay in HEK293 cells - 0 hour (AID 1224880)
In short: as §4

[17] = A CellTox Green Cytotoxicity Assay to monitor cytotoxicity in HEK293 cells - 32 hour (AID 1224881); further: nearly all actives have a fitted effect of over 40% in size
In short: as §2

[18] = qHTS RealTime-Glo MT Cell Viability Assay in HepG2 cells - 32 hour (AID 1224877); further: nearly all actives have a fitted effect of over 55% in size
In short: as §1

[19] = qHTS RealTime-Glo MT Cell Viability Assay in HEK293 cells - 32 hour (AID 1224868)
In short: (§6)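 HEK293 cells seeded with NanoLuc/prosubstrate reagent, rested 5 h at 37 C, then dosed and kept at 37 C up to 40 h. Nonlytic real-time luminescence from viable cells read at 0, 8, 16, 24, 32 and 40 h.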

[20] = qHTS RealTime-Glo MT Cell Viability Assay in HEK293 cells - 16 hour (AID 1224872)
In short: as §6
On the % scale 0 is the no-effect control and ±100 the full control effect.

C=CCc1ccccc1O
inactive: Potency [1] | outcome [2] | Potency [3] | Potency [4] | activity change, positive = activation [5] 0.524% | Potency [6] | Potency [7] | Potency [8] | Potency [9] | Potency [10] | max response [11] 7.74% | Potency [12] | Potency [13] | Potency [14] | Potency [15] | outcome [16] | Potency [17]

Nc1c(Br)cc(Br)c2c1C(=O)c1ccccc1C2=O
inactive: activation (H2AX phosphorylation) [1] 2.27% [at 31.6 µM] | activation [2] 0.237% [at 15.8 µM] | activity change, negative = cytotoxicity [3] -4.33% [at 31.6 µM] | activity, negative = inhibition [4] 31.1% [at 19 µM] | activity change, negative = cytotoxicity [6] -0.948% [at 15.8 µM] | cytotoxicity [7] -2.18% [at 15.8 µM] | activity change, negative = cytotoxic [8] 16.3% [at 15.8 µM] | cytotoxicity increase [9] -1.3% [at 15.8 µM] | viability change, negative = cytotoxic [10] -13.9% [at 15.8 µM] | activity change [12] -4.1% [at 15.8 µM, hits give high values] | cytotoxicity increase [13] -4.68% [at 15.8 µM] | activity change, negative = cytotoxic [18] 5.09% [at 15.8 µM] | cytotoxicity [14] -5.93% [at 15.8 µM] | cytotoxicity increase [15] -11% [at 15.8 µM] | activity change, negative = cytotoxicity [16] -4.62% [at 15.8 µM] | cytotoxicity increase [17] -1.22% [at 15.8 µM]

CC(CC(C(N)=O)(c1ccccc1)c1ccccc1)N(C)C (stereo unspecified)
inactive: Potency [1] | outcome [2] | Potency [3] | Potency [6] | Potency [19] | Potency [7] | Potency [8] | Potency [9] | Potency [20] | Potency [10] | max response [11] 3.65% | Potency [12] | Potency [13] | Potency [18] | Potency [14] | Potency [15] | outcome [16] | Potency [17]

Cc1ccccc1
inactive: Potency [1] | outcome [2] | Potency [3] | Potency [6] | Potency [19] | Potency [7] | Potency [8] | Potency [9] | Potency [20] | Potency [10] | max response [11] 11.7% | Potency [12] | Potency [13] | Potency [18] | Potency [14] | Potency [15] | outcome [16] | Potency [17]

CCC(C)Cl (stereo unspecified)
inactive: Potency [1] | outcome [2] | Potency [3] | Potency [6] | Potency [19] | Potency [7] | Potency [8] | Potency [9] | Potency [20] | Potency [10] | max response [11] 9.33% | Potency [12] | Potency [13] | Potency [18] | Potency [14] | Potency [15] | outcome [16] | Potency [17]

CC(C)(C)N(NC(=O)c1ccc(Cl)cc1)C(=O)c1ccccc1
inactive: Potency [1] | outcome [2] | Potency [3] | activity change, positive = activation [5] -30.6% | Potency [6] | Potency [7] | Potency [8] | Potency [9] | Potency [10] | Potency [12] | Potency [13] | Potency [18] | Potency [14] | Potency [15] | outcome [16] | Potency [17]

CCOc1cccc(C2(N3CCN(c4ccccc4)CC3)CCC(C)CC2)c1 (stereo unspecified)
inactive: Potency [1] | outcome [2] | Potency [3] | Potency [6] | Potency [19] | Potency [7] | Potency [8] | Potency [9] | Potency [20] | Potency [10] | max response [11] -7.17% | Potency [12] | Potency [13] | Potency [18] | Potency [14] | Potency [15] | outcome [16] | Potency [17]
